PubChem BioAssay (Tox21)
Results filed as inconclusive are left out. Activity calls are given as the source filed them. Unless noted, the call rests on the fitted dose curve; in most records, active means well fitted curve in the direction sought with a large enough effect in the repeat runs; inconclusive means weak or mixed curves; inactive means no such curve, though single readings can be large; an effect the other way counts as inactive or inconclusive.

Key:
[1] = qHTS assay to identify small molecule agonists of the NFkB signaling pathway - cell viability counter screen (AID 1159515; calls by dose curve; further: nearly all actives have a fitted effect of over 55% in size; further: potency means the concentration at half of the fitted maximal effect)
Procedure, shortened: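 Plate 2,000 NFkB-bla ME-180 cells/well; incubate overnight. Add compounds, 5 hr at 37 C. Add FRET substrate, 1.5 hr RT. Add CellTiter-Glo, 30 min RT; read luminescence.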

[2] = qHTS assay to identify small molecule agonists of the endoplasmic reticulum stress response signaling pathway - cell viability counter screen (AID 1159517; calls by dose curve; further: nearly all actives have a fitted effect of over 50% in size; further: potency means the concentration at half of the fitted maximal effect)
Procedure, shortened: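 Cpd-treated ESRE-bla HeLa (5 hr, 37 C) → LiveBLAzer 2 hr RT → CellTiter-Glo 30 min RT → luminescence.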

[3] = qHTS assay to identify small molecule antagonists of the retinoid-related orphan receptor gamma (ROR-gamma) signaling pathway - cell viability counter screen (AID 1159520); further: nearly all actives have a fitted effect of over 50% in size; further: potency means the concentration at half of the fitted maximal effect
Procedure, shortened: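 Tet-on ROR gamma CHO cells (1,000/well) were plated 4 hr, given compounds in DMSO for 2 hr at 37 C, then induced with 1 uM final doxycycline for 16 hr. Viability was read as ATP by CellTiter-Glo luminescence after 30 min.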

[4] = qHTS assay to identify small molecule agonists of the AP-1 signaling pathway - cell viability counter screen (AID 1159525; calls by dose curve; further: nearly all actives have a fitted effect of over 55% in size)
Procedure, shortened: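 Each titration point was normalised to DMSO and tetra n-octyl ammonium bromide controls. The read was Cell Titer Glo luminescence after 30 min at RT, following 5 h compound exposure of ME-180 AP-1-bla cells at 37 °C.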

[5] = qHTS assay to identify small molecule antagonists of the retinoid acid receptor (RAR) signaling pathway - cell viability counter screen (AID 1159551); further: nearly all actives have a fitted effect of over 35% in size
Procedure, shortened: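 Viability of C3RL4 cells is quantified from ATP by luminescence after 6 h treatment at 37 C with compounds and 1 uM retinol.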

[6] = qHTS assay to identify small molecule antagonists of the retinoic acid receptor (RAR) signaling pathway (AID 1159552; further: nearly all actives have a fitted effect of over 50% in size; further: potency means the concentration at half of the fitted maximal effect)
Procedure, shortened: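 C3RL4 RARE-luc cells, overnight plating; retinol 1 uM final added right after compound; 6 hr 37 C; luciferase read at 30 min RT.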

[7] = qHTS assay to identify small molecule agonists of the retinoic acid receptor (RAR) signaling pathway (AID 1159553); further: potency means the concentration at half of the fitted maximal effect
Procedure, shortened: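 Compounds dissolved in DMSO were pinned onto C3RL4 cells seeded the previous day, and plates were held 6 hr at 37 C. RARE-driven luciferase output was then read by luminescence.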

[8] = qHTS assay to identify small molecule agonists of the vitamin D receptor (VDR) signaling pathway - cell viability counter screen (AID 743224); further: nearly all actives have a fitted effect of over 50% in size; further: potency means the concentration at half of the fitted maximal effect
Procedure, shortened: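 In parallel with the bla FRET readout, cytotoxicity toward VDR-bla cells after 16 h compound exposure was assessed by CellTiter-Glo, with luminescence recorded after a 30 min room-temperature incubation.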

[9] = qHTS assay to identify small molecule antagonists of the vitamin D receptor (VDR) signaling pathway - cell viability counter screen (AID 743225); further: nearly all actives have a fitted effect of over 50% in size; further: potency means the concentration at half of the fitted maximal effect
Procedure, shortened: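 Parallel cytotoxicity test: VDR-UAS-bla HEK 293T, 3 nM (final) 1-alpha,25-dihydroxyvitamin D3 with test compound, 16 h, 37C. Endpoint is CellTiter-Glo luminescence in the same wells.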

[10] = qHTS assay to identify small molecule agonists of the AP-1 signaling pathway (AID 1159526; calls by dose curve; further: potency means the concentration at half of the fitted maximal effect)
[11] = qHTS assay to identify small molecule agonists of the RXR signaling pathway - cell viability counter screen (AID 1159529); further: nearly all actives have a fitted effect of over 50% in size; further: potency means the concentration at half of the fitted maximal effect
Procedure, shortened: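 In this parallel viability measure, GeneBLAzer RXR-alpha HEK 293T cells (2% charcoal-stripped FBS) were given a 5 hr preincubation, treated with compounds 16 hr at 37 C, and read by CellTiter-Glo luminescence.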

[12] = target: Retinoic acid receptor RXR-alpha (Homo sapiens) (UniProt P19793); test: qHTS assay to identify small molecule agonists of the RXR signaling pathway (AID 1159527; calls by dose curve; further: nearly all actives have a fitted effect of over 35% in size)
Sequence of Retinoic acid receptor RXR-alpha (Homo sapiens) (P19793 whole entry, looked up): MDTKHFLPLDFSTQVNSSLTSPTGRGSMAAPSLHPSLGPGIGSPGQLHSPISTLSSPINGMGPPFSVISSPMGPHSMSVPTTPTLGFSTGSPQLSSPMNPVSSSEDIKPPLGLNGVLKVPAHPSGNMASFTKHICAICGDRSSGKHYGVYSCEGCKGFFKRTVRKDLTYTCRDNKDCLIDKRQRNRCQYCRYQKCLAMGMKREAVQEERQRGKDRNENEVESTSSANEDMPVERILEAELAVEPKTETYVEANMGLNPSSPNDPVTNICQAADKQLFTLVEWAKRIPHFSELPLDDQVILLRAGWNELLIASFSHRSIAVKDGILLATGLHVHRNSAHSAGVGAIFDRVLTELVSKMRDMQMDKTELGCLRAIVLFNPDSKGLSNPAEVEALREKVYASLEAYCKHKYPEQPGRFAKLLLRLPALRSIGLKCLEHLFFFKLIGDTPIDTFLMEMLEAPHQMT
Procedure, shortened: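 16 hr incubation of compound-treated RXR-alpha-UAS-bla HEK 293T cells (2% charcoal-stripped FBS, 37 C) preceded a 2 hr room-temperature LiveBLAzer FRET substrate step and blue/green fluorescence measurement.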

[13] = qHTS assay to identify small molecule antagonists of the estrogen related receptor (ERR) signaling pathway - cell viability counter screen (AID 1224818);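 further: series mostly up to about 46 µM; viability measured after 17.5 h of compound exposure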
Procedure, shortened: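 Cytotoxicity check run alongside the ERR antagonist screen: cells exposed to test compounds 17.5 h at 37 C, viability taken as CellTiter-Fluor fluorescence intensity.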

[14] = qHTS assay to identify small molecule antagonists of the estrogen related receptor (ERR) signaling pathway (AID 1224819; further: nearly all actives have a fitted effect of over 50% in size; further: potency means the concentration at half of the fitted maximal effect)
Procedure, shortened: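 ERR reporter cells were plated at 2,000 cells/well and left 6 h at 37 C/5% CO2 before pin-tool transfer of compounds in DMSO. After 18 h at 37 C, One-Glo was added and luminescence was read 30 min later at room temperature.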

[15] = qHTS assay to identify small molecule agonists of the estrogen related receptor (ERR) signaling pathway (AID 1224820)
Procedure, shortened: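 An ERR cell line provided by NTP was seeded at 2,000 cells per well and allowed to settle for 6 h before compounds in DMSO were added. After 18 h at 37 C, luciferase activity was measured by One-Glo luminescence.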

[16] = system: estrogen-related receptor alpha (ERRalpha) with PGC-1alpha coactivator, human; test: qHTS assay to identify small molecule antagonists of the estrogen related receptor signaling pathway with the pleiotropic PPARgamma coactivator (PGC) (AID 1224821; calls by dose curve)
Procedure, shortened: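 A PGC/ERR cell line supplied by NTP is seeded, allowed 6 h at 37 C, and treated with test compounds in DMSO for 18 h. Signal is then measured as luciferase luminescence using One-Glo.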

[17] = qHTS assay to identify small molecule antagonists of the estrogen related receptor signaling pathway with the pleiotropic PPARgamma coactivator (PGC) cell viability counter screen (AID 1224822;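 further: series mostly up to about 46 µM; viability read after 17.5 h compound exposure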)
Procedure, shortened: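 Viable cell signal (CellTiter-Fluor, 30 min, 37 C/5% CO2) was measured in PGC/ERR cells after a 17.5 h compound incubation.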

[18] = qHTS assay to identify small molecule agonists of the estrogen related receptor signaling pathway with the pleiotropic PPARgamma coactivator (PGC) (AID 1224823)
Procedure, shortened: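 Compounds dissolved in DMSO are added by pin tool to PGC/ERR cells that have settled for 6 h, and incubation continues 18 h at 37 C. Reporter output is measured as One-Glo luminescence.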

[19] = target: Nuclear receptor ROR-gamma (Homo sapiens) (UniProt P51449); test: qHTS assay to identify small molecule antagonists of the retinoid-related orphan receptor gamma (ROR-gamma) signaling pathway (AID 1159521)
Procedure, shortened: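 Decreased RORE-driven luciferase luminescence indicates antagonism. Tet-on RORγ CHO cells received compound, then 1 uM final doxycycline 2 h later; signal read after 16 h incubation.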

Measured: Potency

CCc1oc2ccccc2c1C(=O)c1cc(Br)c(O)c(Br)c1
inactive: [1] | [2] | [3] | [4] | [5] | [6] | [7]

Cc1cccc(N(C)C(=S)Oc2ccc3c(c2)C2CCC3C2)c1 (centres undefined)
inactive: [8] | [9] | [1] | [2] | [3] | [4] | [5] | [6]

CCC1=C[C@@H]2CN(C1)Cc1c([nH]c3ccccc13)[C@@](C(=O)OC)(c1cc3c(cc1OC)N(C)[C@H]1[C@@](O)(C(=O)OC)[C@H](OC(C)=O)[C@]4(CC)C=CCN5CC[C@]31[C@@H]54)C2
inactive: [8] | [9] | [1] | [2] | [3] | [4] | [5]
active: [10] 0.107 µM

C[C@]12CCC(=O)C=C1CC[C@@H]1[C@@H]2[C@@H](O)C[C@@]2(C)[C@H]1CC[C@]2(O)C(=O)COC(=O)CCC(=O)O
inactive: [8] | [9] | [1] | [2] | [3] | [4] | [10] | [11]

CC(C)OC(=O)c1cc2c(OCC(O)CNC(C)(C)C)cccc2[nH]1 (centres undefined)
inactive: [8] | [9] | [1] | [2] | [3] | [4] | [10] | [5] | [7]

Cc1onc(-c2ccccc2Cl)c1C(=O)N[C@@H]1C(=O)N2[C@@H]1SC(C)(C)[C@@H]2C(=O)O
not listed: [10] | [13] | [14] | [15] | [16] | [17] | [18] | [19]
inactive: all other assays above

NC(=O)NS(=O)(=O)c1ccc(N)cc1
inactive: [9] | [1] | [2] | [3] | [4] | [10] | [12] | [5] | [6] | [7]

CCC(CN)=C(c1ccccc1)c1ccccc1
inactive: [1] | [2] | [3] | [4] | [11] | [5]

O=C(c1ccc(F)cc1)C1CCN(CCn2c(=O)[nH]c3ccccc3c2=O)CC1
not listed: [8] | [9] | [12] | [19]
inactive: all other assays above

Fc1ccc([C@@H]2CCNC[C@H]2COc2ccc3c(c2)OCO3)cc1
inactive: [1] | [2] | [3] | [4] | [11] | [5] | [7]

CN(C)CCCOC1(Cc2ccccc2)CCCCCC1
inactive: [1] | [2] | [3] | [4] | [5] | [7]

Cc1ccc(-n2nc(C(C)(C)C)cc2NC(=O)Nc2ccc(OCCN3CCOCC3)c3ccccc23)cc1
inactive: [8] | [9] | [1] | [2] | [3] | [4] | [10] | [5] | [6]
active: [7] 18.8 µM

CN(C)[C@@H]1C(=O)C(C(N)=O)=C(O)[C@@]2(O)C(=O)C3=C(O)c4c(O)ccc(Cl)c4[C@@H](O)[C@H]3C[C@@H]12
not listed: [5] | [6] | [12] | [14] | [19]
inactive: all other assays above

OC1(c2ccc(Cl)c(C(F)(F)F)c2)CCN(CCCC(c2ccc(F)cc2)c2ccc(F)cc2)CC1
active: [8] 13.3 µM | [9] 10.7 µM | [1] 12 µM | [2] 8.49 µM | [3] 9.44 µM | [11] 6.74 µM | [6] 26.6 µM

CN1CCC(Nc2ncc3ncnc(Nc4ccc(F)c(Cl)c4)c3n2)CC1
inactive: [1] | [2] | [3]
active: [9] 21.3 µM

COc1c(C)c2c(c(O)c1C/C=C(\C)CCC(=O)O)C(=O)OC2
active: [2] 16.9 µM | [19] 0.133 µM
inactive: [8] | [1] | [4] | [10] | [5] | [6] | [7]

O=c1[nH]sc2cc(Cl)ccc12
inactive: [1] | [2] | [5] | [6]
active: [3] 26.6 µM | [11] 26.8 µM

Cc1[nH]cnc1C[C@H]1CCc2c(C)c3ccccc3n2C1=O
active: [19] 23.7 µM | [11] 19 µM
inactive: [9] | [1] | [2] | [4]

OCCCCCCCCCCCCBr
inactive: [9] | [1] | [2] | [4] | [10] | [5] | [6] | [7]
active: [19] 62.1 µM

O=C1Cc2cc(CCN3CCN(c4nsc5ccccc45)CC3)c(Cl)cc2N1
inactive: [2] | [3] | [6] | [7] | [15] | [18]
active: [9] 23.9 µM | [1] 23.9 µM | [14] 20.3 µM
